Assay results reported in PubChem BioAssay (NCI).
About 79,000 compounds went through this panel and 15% of them were active in at least one assay; those are over-represented in the sample as a whole. The source made the active and inactive calls. No stated cut-off is given here; in the data, active means growth inhibition above about 70%; inactive means the rest.

What was measured:
[1] = NCI Yeast Anticancer Drug Screen. Data for the rad52 strain (AID 147);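 further: 0% = growth of vehicle-treated control cultures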; details: S. cerevisiae rad52 mutant growth inhibition, active compounds read high
In short: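 Read-out: growth inhibition versus vehicle-treated controls. Cells were a DNA repair-deficient yeast strain treated with compounds.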

[2] = NCI Yeast Anticancer Drug Screen. Data for the wt1 strain (AID 149);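 further: 0% = growth of vehicle-treated wt1 cultures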; details: S. cerevisiae wt1 strain (SPY 50644) growth inhibition, active compounds read high
In short: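 wt1 strain grown with compound or vehicle; inhibition taken from the growth difference.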

[3] = NCI Yeast Anticancer Drug Screen. Data for the rad50EPP+ strain (AID 151);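 further: 0% = growth of vehicle-treated control cultures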; details: S. cerevisiae rad50 mutant strain, active compounds read high
In short: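 Growth inhibition read against vehicle controls in rad50EPP+ yeast, a strain altered in DNA damage repair, after compound exposure.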

[4] = NCI Yeast Anticancer Drug Screen. Data for the mgt1 strain (AID 153); details: S. cerevisiae mgt1 mutant growth inhibition, active compounds read high
In short: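 mgt1 yeast grown with test compound; read-out is growth inhibition versus vehicle-treated cultures.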

[5] = NCI Yeast Anticancer Drug Screen. Data for the rad50 strain (AID 155);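 further: 0% = growth of vehicle-only cultures of the same strain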; details: S. cerevisiae rad50 strain growth inhibition, active compounds read high
In short: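 DNA repair mutant yeast, compound exposure, growth read-out; inhibition is taken relative to vehicle.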

[6] = NCI Yeast Anticancer Drug Screen. Data for the mec2-1 strain (AID 157); details: S. cerevisiae mec2-1 strain, active compounds read high
In short: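 Yeast mec2-1 mutant treated with compound. Readout: growth inhibition vs vehicle controls.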

[7] = NCI Yeast Anticancer Drug Screen. Data for the rad14 strain (AID 159);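 further: 0% = growth of vehicle-treated control cultures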; details: S. cerevisiae rad14 strain growth inhibition, active compounds read high
In short: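 DNA repair-defective yeast, compound-exposed; % growth inhibition derived by comparison with vehicle-treated controls.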

[8] = NCI Yeast Anticancer Drug Screen. Data for the CLN2oe strain (AID 163);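 further: 0% = growth of vehicle-only control cultures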; details: S. cerevisiae CLN2oe strain, active compounds read high
In short: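 Read-out: yeast growth inhibition, expressed relative to vehicle-only controls. The strain bears an engineered cell-cycle alteration.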

[9] = NCI Yeast Anticancer Drug Screen. Data for the cln2 rad14 strain (AID 165);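 further: 0% = growth equal to vehicle treated cultures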; details: S. cerevisiae cln2 rad14 strain, active compounds read high
In short: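 cln2 rad14 yeast strain; compound exposure; growth inhibition read vs vehicle controls.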

[10] = NCI Yeast Anticancer Drug Screen. Data for the bub3 strain (AID 167); details: S. cerevisiae bub3 mutant strain, active compounds read high
In short: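 In this screen, a yeast mutant lacking normal mitotic checkpoint function is challenged with compound. Relative growth versus vehicle gives the inhibition value.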

[11] = NCI Yeast Anticancer Drug Screen. Data for the wt2 strain (AID 169);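 further: 0% = growth of vehicle-treated yeast cultures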; details: S. cerevisiae wt2 strain growth inhibition, active compounds read high
In short: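 Read-out: growth inhibition versus vehicle-treated control cultures after compound exposure of the yeast strain.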

[12] = NCI Yeast Anticancer Drug Screen. Data for the mlh1 strain (AID 171);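 further: 0% = growth of vehicle-treated control cultures of the same strain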; details: S. cerevisiae mlh1 strain growth inhibition, active compounds read high
In short: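 Read-out: growth inhibition versus vehicle controls. Strain: engineered yeast with a defined DNA repair or cell cycle defect, compound-treated.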

[13] = NCI Yeast Anticancer Drug Screen. Data for the sgs1 strain (AID 173);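 further: 0% = growth of vehicle-only control cultures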; details: S. cerevisiae sgs1 mutant, active compounds read high
In short: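 Read-out: yeast growth inhibition relative to vehicle controls, following compound exposure of a strain with a defined DNA repair/cell cycle alteration.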

[14] = NCI Yeast Anticancer Drug Screen. Data for the mlh1 rad18 strain (AID 175); details: S. cerevisiae mlh1 rad18 strain growth inhibition, active compounds read high
In short: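 Yeast w/ defined DNA-repair lesions; compound exposure; growth vs vehicle controls → % inhibition.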

[15] = NCI Yeast Anticancer Drug Screen. Data for the rad18 strain (AID 177); details: S. cerevisiae rad18 mutant growth inhibition, active compounds read high
In short: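 Readout: growth inhibition vs vehicle controls. Cells: genetically altered yeast strain, DNA repair defect.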

[16] = at 5.0 µM (retest, dose inferred, filed as 0.5)
[17] = at 50.0 µM (retest, dose inferred, filed as 5.0)

Measured: growth inhibition

CCOC(=O)[C@H]1Nc2ccccc2C2c3ccccc3CC21 (some centres not stated)
inactive: [1]; at 1.2 µM -39% | [1]; at 3.7 µM -44% | [1]; at 11.0 µM -10% | [1]; at 33.0 µM 55% | [2]; at 1.2 µM -9% | [2]; at 3.7 µM -2% | [2]; at 11.0 µM 0% | [2]; at 33.0 µM 26% | [2]; at 100.0 µM 54% | [3]; at 1.2 µM 6% | [3]; at 3.7 µM 0% | [3]; at 11.0 µM 14% | [3]; at 33.0 µM 31% | [3]; at 100.0 µM 14% | [4]; at 1.2 µM -4% | [4]; at 3.7 µM 10% | [4]; at 11.0 µM 53% | [4]; at 33.0 µM 64% | [4]; at 100.0 µM 65% | [5]; at 1.2 µM -6% | [5]; at 3.7 µM -9% | [5]; [16] 15% | [5]; at 11.0 µM -4% | [5]; at 33.0 µM 27% | [5]; at 100.0 µM 55% | [6]; at 1.2 µM -23% | [6]; at 3.7 µM -12% | [6]; [16] -10% | [6]; at 11.0 µM 21% | [6]; at 33.0 µM 53% | [6]; [17] 20% | [6]; at 100.0 µM 65% | [7]; at 1.2 µM -13% | [7]; at 3.7 µM -16% | [7]; at 11.0 µM 1% | [7]; at 33.0 µM 22% | [7]; at 100.0 µM 50% | [8]; at 1.2 µM 5% | [8]; at 3.7 µM -1% | [8]; at 11.0 µM 11% | [8]; at 33.0 µM 30% | [8]; at 100.0 µM 23% | [9]; [16] 13% | [10]; at 1.2 µM -4% | [10]; at 3.7 µM 11% | [10]; [16] -6% | [10]; at 11.0 µM 23% | [11]; at 1.2 µM -31% | [11]; at 3.7 µM -25% | [11]; at 11.0 µM 21% | [11]; at 33.0 µM 44% | [11]; at 100.0 µM 48% | [12]; at 1.2 µM -3% | [12]; at 3.7 µM 28% | [12]; at 11.0 µM 52% | [12]; at 100.0 µM 60% | [13]; at 1.2 µM -6% | [13]; at 3.7 µM 4% | [13]; at 11.0 µM 41% | [13]; at 33.0 µM 64% | [14]; [16] 8% | [15]; at 1.2 µM -31% | [15]; at 3.7 µM -36% | [15]; at 11.0 µM 17% | [15]; at 33.0 µM 64%
active: [1]; at 100.0 µM 76% | [5]; [17] 91% | [5]; at 50.0 µM 84.6% | [6]; at 50.0 µM 91.3% | [9]; [17] 73% | [9]; at 50.0 µM 90.9% | [10]; at 33.0 µM 79% | [10]; [17] 75% | [10]; at 50.0 µM 90.5% | [10]; at 100.0 µM 81% | [12]; at 33.0 µM 70% | [13]; at 100.0 µM 72% | [14]; [17] 94% | [14]; at 50.0 µM 87.8% | [15]; at 100.0 µM 74%

Cc1cccc2c(C(O)CBr)cc(-c3ccc(Cl)cc3)nc12 (configuration not stated)
inactive: [1]; at 1.2 µM 0% | [1]; at 3.7 µM 20% | [2]; at 1.2 µM -3% | [2]; at 3.7 µM -5% | [3]; at 1.2 µM 1% | [3]; at 3.7 µM 10% | [3]; at 11.0 µM 32% | [3]; at 33.0 µM 40% | [3]; at 100.0 µM 54% | [4]; at 1.2 µM -2% | [4]; at 3.7 µM -1% | [5]; at 1.2 µM 0% | [5]; at 3.7 µM 11% | [5]; [16] 3% | [6]; at 1.2 µM 0% | [6]; at 3.7 µM 4% | [6]; [16] 1% | [6]; at 100.0 µM 51% | [7]; at 1.2 µM -4% | [7]; at 3.7 µM 3% | [8]; at 1.2 µM -2% | [8]; at 3.7 µM -3% | [8]; at 100.0 µM 51% | [10]; at 1.2 µM 0% | [10]; at 3.7 µM 8% | [10]; [16] -1% | [10]; at 100.0 µM 45% | [11]; at 1.2 µM -4% | [11]; at 3.7 µM -6% | [12]; at 1.2 µM -5% | [12]; at 3.7 µM 1% | [12]; at 100.0 µM 48% | [13]; at 1.2 µM -2% | [13]; at 3.7 µM 7% | [14]; [16] 1% | [15]; at 1.2 µM -3% | [15]; at 3.7 µM 17%
active: [1]; at 11.0 µM 98% | [1]; at 33.0 µM 96% | [1]; at 100.0 µM 87% | [2]; at 11.0 µM 98% | [2]; at 33.0 µM 97% | [2]; at 100.0 µM 91% | [4]; at 11.0 µM 98% | [4]; at 33.0 µM 97% | [4]; at 100.0 µM 92% | [5]; at 11.0 µM 98% | [5]; at 33.0 µM 96% | [5]; [17] 93% | [5]; at 50.0 µM 93.8% | [5]; at 100.0 µM 88% | [6]; at 11.0 µM 99% | [6]; at 33.0 µM 97% | [6]; [17] 96% | [6]; at 50.0 µM 96.1% | [7]; at 11.0 µM 99% | [7]; at 33.0 µM 97% | [7]; at 100.0 µM 88% | [8]; at 11.0 µM 98% | [8]; at 33.0 µM 96% | [10]; at 11.0 µM 98% | [10]; at 33.0 µM 96% | [10]; [17] 96% | [10]; at 50.0 µM 92.5% | [11]; at 11.0 µM 98% | [11]; at 33.0 µM 96% | [11]; at 100.0 µM 88% | [12]; at 11.0 µM 98% | [12]; at 33.0 µM 95% | [13]; at 11.0 µM 98% | [13]; at 33.0 µM 96% | [13]; at 100.0 µM 90% | [14]; [17] 95% | [14]; at 50.0 µM 95.3% | [15]; at 11.0 µM 98% | [15]; at 33.0 µM 95% | [15]; at 100.0 µM 88%
